Molecules are shown by their SMILES. Hit rate of the full screen: of about 150,000 compounds, about 6,500 (4.3%) were called active. Another 12% or so got no clear call; they are omitted. No cut-off for these calls is given here. The sample as a whole holds a higher share of actives than the screen did.

Consider three compounds from ChEMBL document CHEMBL1201862, “PubChem BioAssay data set” (2004).

The target of this experiment is T1, 15-hydroxyprostaglandin dehydrogenase [NAD(+)] (Homo sapiens) (UniProt P15428).
T1 sequence (whole entry): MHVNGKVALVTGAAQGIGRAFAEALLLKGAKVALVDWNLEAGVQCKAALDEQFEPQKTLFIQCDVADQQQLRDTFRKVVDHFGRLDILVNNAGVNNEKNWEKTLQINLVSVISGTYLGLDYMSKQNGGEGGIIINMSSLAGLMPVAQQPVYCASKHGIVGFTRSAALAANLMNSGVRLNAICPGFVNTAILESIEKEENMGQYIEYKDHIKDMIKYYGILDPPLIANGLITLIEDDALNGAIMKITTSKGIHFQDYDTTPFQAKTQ
On to `O=C(O)c1cc(/N=N/c2ccc(S(=O)(=O)Nc3ccccn3)cc2)ccc1O`, for which the Potency is 15.8 µM (active).

Regarding `O=C(O)c1cc(/N=N\c2ccc(S(=O)(=O)Nc3ccccn3)cc2)ccc1O`, the Potency was 14.1 µM (active). On to `O=C(/C=C\c1ccco1)Nc1nc(-c2ccccc2)cs1`, for which the Potency result is “inactive”.
